Laboratory results as given in PubChem BioAssay AID652115 (Broad Institute, 2013).
Out of some 330,000 compounds screened, about 3,800 (1.2%) were called active. The list comes from a sample in which actives are over-represented; it also holds similar structures and randomly drawn compounds. Values without a mark were called inactive. Cut-off read from the data, not from the text of the source: active = inhibition above about 15%; inconclusive = no clear call, values can overlap the other calls; inactive = below that.

Target: NAD-dependent protein deacylase sirtuin-5, mitochondrial (Homo sapiens) (UniProt Q9NXA8)
Assay: SIRT5 desuccinylase inhibitors, primary screen, biochemical, fluorescence imaging, single point, set 5 (AID 652115)
Conditions: Purified SirT5, succinyl-peptide AMC, trypsin-coupled fluorescence; at 15 µM; hits give high values

Sequence of NAD-dependent protein deacylase sirtuin-5, mitochondrial (Homo sapiens) (Q9NXA8 whole entry, looked up): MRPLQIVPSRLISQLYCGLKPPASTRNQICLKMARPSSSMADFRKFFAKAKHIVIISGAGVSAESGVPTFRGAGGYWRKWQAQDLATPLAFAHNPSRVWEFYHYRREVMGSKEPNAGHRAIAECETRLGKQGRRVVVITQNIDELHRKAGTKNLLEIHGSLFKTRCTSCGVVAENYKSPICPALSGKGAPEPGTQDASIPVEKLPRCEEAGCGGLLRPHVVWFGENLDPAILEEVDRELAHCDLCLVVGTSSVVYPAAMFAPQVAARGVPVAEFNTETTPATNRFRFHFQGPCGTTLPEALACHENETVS

Compound | inhibition
COC(OC)c1ccnc(SCc2ccccc2Cl)n1 | 65.6% (active)
C[C@H](CO)N1C[C@H](C)[C@@H](CN(C)C)Oc2c(NC(=O)Nc3ccc(F)cc3)cccc2C1=O | -3.52%
CN1c2ccc(Br)cc2[C@H]2[C@H](CCN2S(=O)(=O)c2ccc(F)cc2)[C@@H]1CO | 0.059%
CN1C(=O)c2cc(NC(=O)c3cccc(F)c3)ccc2OC[C@H]2O[C@@H](CC(=O)NCc3ccccc3Cl)CC[C@@H]21 | 6.51%
Cc1ccc(F)cc1S(=O)(=O)N[C@@H]1CCN(Cc2ccc(-c3ccccc3)cc2)C1 | 4.54%
C[C@@H]1CCCCO[C@H](CN(C)S(=O)(=O)c2ccc(F)cc2)[C@H](C)CN([C@@H](C)CO)C(=O)c2cc(NS(=O)(=O)c3ccccc3)ccc2O1 | 4.58%
C[C@H]1CCCCO[C@@H](CN(C)Cc2ccc3c(c2)OCO3)[C@@H](C)CN([C@@H](C)CO)C(=O)c2cc(NC(=O)Nc3ccc(F)cc3)ccc2O1 | 1.57%
C[C@@H]1CN([C@H](C)CO)S(=O)(=O)c2ccc(/C=C/c3ccccc3)cc2O[C@@H]1CN(C)C(=O)Nc1ccc(F)cc1 | 0.2%
C[C@@H]1CCCCO[C@@H](CN(C)Cc2ccc(Cl)c(Cl)c2)[C@H](C)CN([C@@H](C)CO)C(=O)c2cc(NS(C)(=O)=O)ccc2O1 | 11.8%
Cn1nnnc1SCC(=O)Nc1sccc1C(N)=O | -1.15%
CCCNC(=O)N1[C@H](CO)[C@@H]2c3ccccc3N(C(=O)C3CC3)C[C@@H]21 | 1.05%
COc1cccc(/C=C2\SC(=S)N(CCCC(=O)N3CCOCC3)C2=O)c1 | -0.302%
C[C@H](CO)N1C[C@H](C)[C@H](CN(C)Cc2cncnc2)Oc2cc(-c3ccccc3F)ccc2S1(=O)=O | -2.9%
CC(C)CC#Cc1ccc2c(c1)O[C@H](CN(C)S(=O)(=O)c1cccc(F)c1)[C@@H](C)CN([C@@H](C)CO)S2(=O)=O | 19.1% (active)
O=C(C[C@@H]1CC[C@H](NC(=O)Nc2ccc3c(c2)OCO3)[C@H](CO)O1)NCc1ccccc1 | -2.1%
C[C@@H]1CCCCO[C@@H](CN(C)Cc2ccc3c(c2)OCO3)[C@H](C)CN([C@@H](C)CO)C(=O)c2cc(NS(C)(=O)=O)ccc2O1 | -3.83%
C[C@@H]1CCCCO[C@H](CN(C)Cc2ccc(Cl)c(Cl)c2)[C@H](C)CN([C@@H](C)CO)C(=O)c2cc(NC(=O)CCC(F)(F)F)ccc2O1 | 11%
Cc1ccc(SCC(=O)Nc2nncs2)cc1 | -2.47%
C[C@H]1CCCCO[C@H](CN(C)C(=O)Nc2ccccc2)[C@@H](C)CN([C@@H](C)CO)C(=O)c2cc(NC(=O)Nc3ccc4c(c3)OCO4)ccc2O1 | 11.6%
O=C(N[C@H]1CC[C@H](CCn2cc(-c3ccccc3F)nn2)O[C@@H]1CO)c1ccc2c(c1)OCO2 | 1.25%
CN1c2ccc(-c3ccccc3)cc2[C@@H]2[C@@H](CCN2C(=O)c2ccccc2)[C@H]1CO | 6.95%
C[C@H](CO)N1C[C@H](C)[C@H](CN(C)Cc2ccc(Oc3ccccc3)cc2)Oc2c(NC(=O)CCCCCC(=O)Nc3ccccc3N)cccc2C1=O | 10.2%
COc1ccc(CN(C)C[C@@H]2OCCCC[C@H](C)Oc3ccc(NS(=O)(=O)c4ccc(F)cc4)cc3C(=O)N([C@H](C)CO)C[C@H]2C)cc1 | -3.51%
CN(C)CC(=O)N1[C@@H](C#N)[C@@H](c2ccccc2-c2ccccc2F)[C@@H]1CO | -0.215%
CCCC(=O)N1CC2(C1)CN(C(=O)Nc1cccc(F)c1)[C@@H](CO)c1c2c2ccc(OC)cc2n1C | 7.29%

Compound | inhibition
CCCNC(=O)C[C@H]1CC[C@@H]2[C@H](COC[C@H](O)CN2CC2CCCCC2)O1 | -1.9%
CCNC(=O)[C@@H]1[C@@H](CO)[C@@H]2Cn3c(ccc(C4=CCCC4)c3=O)[C@H]1N2Cc1ccccc1 | -12.8%
C[C@@H]1CN([C@H](C)CO)S(=O)(=O)c2ccc(C#CC3CCCC3)cc2O[C@@H]1CN(C)C(=O)Cc1ccncc1 | 6.26%
Cn1cnc(CCNC(=O)C[C@H]2CC[C@@H]3[C@H](COC[C@@H](O)CN3C(=O)Nc3ccc(Cl)cc3)O2)c1 | 3.58%
CNC(=O)C[C@@H]1CC[C@@H]2[C@H](COc3ccc(NC(=O)Nc4ccccc4)cc3C(=O)N2C)O1 | 5.7%
Cc1noc(C)c1NC(=O)N(C)C[C@H]1OCCCC[C@@H](C)Oc2ccc(NC(=O)NC(C)C)cc2C(=O)N([C@@H](C)CO)C[C@H]1C | 1.72%
O=C(O)CCCN1C(=O)C2C3c4ccccc4C(c4ccccc43)[C@@H]2C1=O (stereo partly drawn) | -0.491%
O=C(N/N=C/c1ccco1)c1csc2c1CCCC2 | 15.8% (active)
Cn1nnnc1SCC(=O)NNC(=O)c1ccc(Br)cc1 | 20.1% (active)
O=C(O)c1ccccc1/C=N/Nc1ccc(S(=O)(=O)Nc2ccc(Cl)cc2)cc1[N+](=O)[O-] | 10.8%
COc1ccc(Cn2c(=S)[nH]c3cc(C(=O)NCCCN4CCOCC4)ccc3c2=O)cc1 | -1.07%
O=C(OCC(=O)N1CCOCC1)c1ccc2ccccc2c1 | -8.77%
C[C@H](CO)N1C[C@H](C)[C@@H](CN(C)S(=O)(=O)c2ccc(F)cc2)Oc2cc(C3=CCCC3)ccc2S1(=O)=O | -0.634%
COCCCNC(=S)N(Cc1ccccc1)Cc1ccc(F)cc1 | 15.1% (active)
Cc1ccc(S(=O)(=O)Nc2ccc3c(c2)C(=O)N([C@H](C)CO)C[C@@H](C)[C@H](CN(C)S(=O)(=O)c2ccc(C)cc2)OCCCC[C@@H](C)O3)cc1 | 15.5% (active)
CN(C)C(=O)c1ccc(-c2ccccc2[C@@H]2[C@@H](C#N)N(C(=O)C3CCCC3)[C@H]2CO)cc1 | -3.26%
O=C(C[C@@H]1CC[C@H](NC(=O)Nc2ccc(F)cc2)[C@H](CO)O1)NCc1ccccn1 | 1.52%
O=C(C[C@H]1C[C@H]2c3cc(NC(=O)C4CCC4)ccc3O[C@H]2[C@@H](CO)O1)NCc1ccc(Cl)cc1 | 0.855% (active)
C[C@@H]1CN([C@@H](C)CO)S(=O)(=O)c2ccc(-c3cccnc3)cc2O[C@H]1CN(C)CC1CCOCC1 | 1.51%
COCOCCn1cc(CN2CCS(=O)(=O)N(Cc3ccc(-c4ccccc4)cc3)C(CC(C)C)C2=O)nn1 (stereo not drawn) | -0.714%
O=C(NCC[C@@H]1CC[C@@H](NS(=O)(=O)c2cccc(F)c2)[C@H](CO)O1)C1CC1 | -0.786%
Nc1nc2c(ncn2[C@@H]2O[C@H](CNS(=O)(=O)N3CCc4ccccc4C3)[C@@H](O)[C@H]2O)c(=O)[nH]1 | 2.78%
CCCC#Cc1ccc([C@H]2[C@H](CO)N3CCCCN(S(=O)(=O)CC)C[C@@H]23)cc1 | -5.72%
COCC#Cc1ccc2c(c1)O[C@@H](CN(C)C(=O)Nc1ccccc1F)[C@H](C)CN([C@H](C)CO)S2(=O)=O | 3.15%
COc1ccccc1C(=O)NCc1nnc(SC(C)C(=O)Nc2nccs2)n1C (stereo not drawn) | -2%

Compound | inhibition
C[C@@H]1CN([C@H](C)CO)C(=O)CCCn2cc(nn2)CO[C@@H]1CN(C)Cc1ccccc1C(=O)O | -0.401%
COc1cccc(/C=N/Nc2ccc(S(=O)(=O)Nc3ccccc3C(=O)O)cc2[N+](=O)[O-])c1O | 19% (active)
N#CCc1c(C#N)c(N)nc(N2CCCC2)c1C#N | 26.2% (active)
COCC(=O)Nc1ccc2c(c1)OC[C@@H](C)N(Cc1ccccn1)C[C@H](C)[C@@H](OC)CN(C)C2=O | -1.91%
O=C(C1CCC1)N1CC(=O)N2[C@@H](CO)[C@@H](c3ccc(C#Cc4cccc(F)c4)cc3)[C@@H]2C1 | -4.53%
CCOC(=O)c1c(-c2ccccc2)oc2ccc(OCC(=O)NN)cc12 | 6.17%
C[C@@H](NC(=O)C[C@H]1C[C@@H]2c3cc(NC(=O)Nc4ccccc4F)ccc3O[C@@H]2[C@H](CO)O1)c1ccccc1 | 1.89%
Cc1sc2c(c1C)c(=O)n(-c1ccccc1)c(=O)n2CC(=O)NCC1CCCO1 (stereo not drawn) | -4.65%
C[C@@H](O)C#Cc1cnc2c(c1)C(=O)N([C@@H](C)CO)C[C@H](C)[C@H](CN(C)Cc1cncnc1)O2 | 8.12%
C[C@@H]1CN([C@@H](C)CO)S(=O)(=O)c2ccc(/C=C/c3ccccc3)cc2O[C@@H]1CN(C)C(=O)Nc1cc(F)ccc1F | 21.7% (active)
C[C@@H]1CN([C@H](C)CO)C(=O)c2c(c3ccccc3n2C)-c2ccccc2CO[C@H]1CN(C)Cc1ccc(F)cc1 | 8.7%
COc1ccc(NC(=O)Nc2cccc3c2O[C@H](CN(C)S(=O)(=O)c2cccs2)[C@H](C)CN([C@@H](C)CO)C3=O)cc1 | 1.18%
COc1ccc(S(=O)(=O)NCCc2c[nH]c3ccccc23)cc1OC | 21.4% (active)
Nc1[nH]c(C(=O)c2ccccc2)c(-c2ccc(Cl)cc2Cl)c1C(=O)c1ccccc1 | 1.08%
Cc1ccc(C(=O)NCC(=O)NCc2cc(=O)n(C)c(=O)n2C)cc1 | 31.9% (active)
COc1ccc(S(=O)(=O)N(C)C[C@H]2OCCCC[C@H](C)Oc3ccc(NS(=O)(=O)c4ccc(F)cc4)cc3C(=O)N([C@@H](C)CO)C[C@@H]2C)cc1 | 20.4% (active)
COc1ccc(CN(C)C[C@H]2Oc3c(NS(=O)(=O)c4ccc(Cl)cc4)cccc3C(=O)N([C@H](C)CO)C[C@@H]2C)cc1 | -1.84%
Cc1noc(C)c1NC(=O)N[C@@H]1C=C[C@@H](CC(=O)Nc2ccccc2)O[C@H]1CO | 32.2% (active)
CCNC(=O)Nc1ccc2c(c1)C(=O)N(C)[C@H]1CC[C@H](CC(=O)NCC3CCCCC3)O[C@@H]1CO2 | 3.92%
COCC(=O)N1CC(=O)N2[C@H](C1)[C@H](c1ccc(C#CC3CCCCC3)cc1)[C@@H]2CO | -2.8%
CCCNC(=O)N1C[C@H](C)[C@@H](OC)CN(C)C(=O)c2ccc(NS(C)(=O)=O)cc2OC[C@@H]1C | -4.54%
C[C@H](CO)N1C[C@H](C)[C@H](CN(C)CC2CCCCC2)OCCCC[C@H](C)Oc2ccc(NS(=O)(=O)c3ccc(F)cc3)cc2C1=O | 13.2%
CN(C)S(=O)(=O)N1CCN(c2ccc([N+](=O)[O-])cc2)CC1 | 17.4% (active)
